Data from PubChem BioAssay.
Calls of active or inactive are those of the source. Unless noted, the rule behind the calls is not given here.

Tests used:
[1] = system: Wnt5a (protein binding on small-molecule microarray); experiment: small molecules binding Wnt5a protein – biophysical, small-molecule microarray, 635/667 nm fluorescence, primary screen (AID 1142); details: 635 nm fluorescence, higher = more signal;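 note: fluorescence read at 667 nm with signal to noise per printed feature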
[2] = ATP-based viability of Huh7 replicon cells – cell-based, CellTiter-Glo luminescence, basal, 48 h, cytotoxicity control for HCV replication inhibitor project, primary screen (AID 1143); details: higher = more signal, called active from +8 up or from −8 down;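 note: Huh7 hepatoma cells carrying a hepatitis C replication reporter with no stimulus; test concentration not given here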
[3] = Pseudomonas biofilm growth suppression – PAO1 strain, BacTiter-Glo luminescence, LB-PBS, primary screen (AID 1144); details: P. aeruginosa PAO1 biofilm, 12 h, higher = more signal
[4] = basal CRE-LacZ reporter activity in PC12 – cell-based, unstimulated, primary screen (AID 1145); details: no forskolin, luminescence, 4.5 h, higher = more signal, called active from +8 up or from −8 down
[5] = forskolin-driven CRE-LacZ activity in PC12 – cell-based, CRE-LacZ reporter, forskolin-stimulated, primary screen (AID 1146); details: luminescence, 4.5 h, higher = more signal, called active from +8 up or from −8 down;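 note: PC12 cells with 6xCRE LacZ reporter stimulated by forskolin 10 µM; beta-galactosidase reporter signal reflecting CREB driven transcription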
[6] = molecular target: Streptavidin (Streptomyces avidinii) (UniProt P22629); experiment: compounds binding control protein streptavidin – biophysical, small-molecule microarray, 635/667 nm fluorescence, artefact control for SMM compound annotation, primary screen (AID 1147); details: higher = more signal;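 note: signal reflects streptavidin binding to arrayed compounds as a control protein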
Sequence of Streptavidin (Streptomyces avidinii) (P22629 whole entry, looked up): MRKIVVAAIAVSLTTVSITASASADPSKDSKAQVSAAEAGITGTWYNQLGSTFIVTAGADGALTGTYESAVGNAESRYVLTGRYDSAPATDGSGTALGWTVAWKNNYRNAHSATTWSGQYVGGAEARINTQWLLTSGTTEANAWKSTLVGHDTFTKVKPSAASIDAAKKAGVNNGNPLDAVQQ

[7] = probe aInhba binding on compound microarray – biochemical, small-molecule microarray, 635/667 nm fluorescence, primary screen (AID 1148); details: higher = more signal;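 note: score merges 667nm spot fluorescence with signal-to-noise for antibody binding to printed compounds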
Torsin-1A (Homo sapiens) [8] = molecular target: Torsin-1A (Homo sapiens) (UniProt O14656); experiment: TOR1A wild-type binding on microarray – cell lysate, small-molecule microarray, lysate, 635/667 nm, primary screen (AID 1149); details: COS7 hTOR1A-WT lysate, 635 nm fluorescence, higher = more signal
Sequence of Torsin-1A (Homo sapiens) (O14656 whole entry, looked up): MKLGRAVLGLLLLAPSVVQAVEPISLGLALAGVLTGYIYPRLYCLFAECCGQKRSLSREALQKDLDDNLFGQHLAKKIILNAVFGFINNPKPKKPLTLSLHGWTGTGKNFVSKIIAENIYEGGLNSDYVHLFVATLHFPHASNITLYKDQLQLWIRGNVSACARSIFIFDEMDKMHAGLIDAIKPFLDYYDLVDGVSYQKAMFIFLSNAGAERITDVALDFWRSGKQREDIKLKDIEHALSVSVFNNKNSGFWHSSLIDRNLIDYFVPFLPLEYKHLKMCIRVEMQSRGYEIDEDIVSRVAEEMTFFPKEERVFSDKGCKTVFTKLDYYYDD

Torsin-1A (Homo sapiens) [9] = molecular target: Torsin-1A (Homo sapiens) (UniProt O14656); experiment: torsin A mutant lysate binding on microarrays – cell lysate, small-molecule microarray, COS7 lysate, 635/667 nm fluorescence, primary screen (AID 1150); details: COS7 hTOR1A mutant lysate, 635 nm fluorescence, higher = more signal;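 note: score pools 667 nm emission and signal to noise measuring lysate protein binding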
[10] = system: Sonic hedgehog protein (Shh); experiment: Sonic hedgehog microarray binding compounds – biochemical, small-molecule microarray, 635/667 nm fluorescence, primary screen (AID 1151); details: 635 nm fluorescence, higher = more signal;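 note: Shh protein binding to compounds spotted on small-molecule microarray slides; score combines spot fluorescence intensity with signal-to-noise across triplicate slides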
[11] = optical density shifts of acrAB sulA E. coli – strain DRC41, OD650, 48 h, E. coli filamentation inducer project, primary screen (AID 1152); details: higher = more signal, called active from +8 up or from −8 down;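 note: E. coli MC1000 strain DRC41 lacking acrAB efflux pump and sulA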
[12] = probe aLefty1 binding on compound microarray – biochemical, small-molecule microarray, 635/667 nm fluorescence, primary screen (AID 1153); details: higher = more signal;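 note: score merges spot fluorescence with signal-to-noise ratio from the scanned slide images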
[13] = plasmodial surface anion channel blockers, osmotic lysis – cell-based, P. falciparum Indochina, OD700, 1 h, primary screen (AID 1154); details: P. falciparum Indochina infected RBC osmotic lysis, higher = more signal, called active from +8 up or from −8 down
[14] = plasmodial surface anion channel blockers, osmotic lysis – cell-based, P. falciparum Indochina, OD700, 2 h, primary screen (AID 1155);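 note: lysis reports solute entry through the parasite surface anion channel PSAC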; details: P. falciparum Indochina infected erythrocytes, higher = more signal, called active from +8 up or from −8 down
[15] = changes in parasitized red cell lysis, either direction – P. falciparum Indochina, OD700, 3 h, PSAC antagonist project, primary screen (AID 1156); details: P. falciparum-infected erythrocytes, osmotic lysis, higher = more signal, called active from +8 up or from −8 down
[16] = plasmodial surface anion channel blockers, osmotic lysis – cell-based, P. falciparum Indochina, OD700, 18 h, primary screen (AID 1157); details: P. falciparum Indochina infected erythrocytes, osmotic lysis OD700, 18 h; higher = more signal, called active from +8 up or from −8 down
[17] = S6 kinase pathway phospho-S6 level changes – cell-based, A549, cytoblot, luminescence, serum-stimulated, primary screen (AID 1158); details: 5 h, higher = more signal;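 note: serum-stimulated A549 lung adenocarcinoma cells; signal is phosphorylated S6 detected by cytoblot immunostaining with HRP secondary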
[18] = molecular target: NADPH oxidase 2 (Homo sapiens) (UniProt P04839); experiment: compounds shifting NOX2 Amplex Red fluorescence – cell-based, HEK293-NOX2, PMA-stimulated, NOX inhibitor project, primary screen (AID 1159); details: 45 min, higher = more signal, called active from +8 up or from −8 down; note: test concentration not given here
Sequence of NADPH oxidase 2 (Homo sapiens) (P04839 whole entry, looked up): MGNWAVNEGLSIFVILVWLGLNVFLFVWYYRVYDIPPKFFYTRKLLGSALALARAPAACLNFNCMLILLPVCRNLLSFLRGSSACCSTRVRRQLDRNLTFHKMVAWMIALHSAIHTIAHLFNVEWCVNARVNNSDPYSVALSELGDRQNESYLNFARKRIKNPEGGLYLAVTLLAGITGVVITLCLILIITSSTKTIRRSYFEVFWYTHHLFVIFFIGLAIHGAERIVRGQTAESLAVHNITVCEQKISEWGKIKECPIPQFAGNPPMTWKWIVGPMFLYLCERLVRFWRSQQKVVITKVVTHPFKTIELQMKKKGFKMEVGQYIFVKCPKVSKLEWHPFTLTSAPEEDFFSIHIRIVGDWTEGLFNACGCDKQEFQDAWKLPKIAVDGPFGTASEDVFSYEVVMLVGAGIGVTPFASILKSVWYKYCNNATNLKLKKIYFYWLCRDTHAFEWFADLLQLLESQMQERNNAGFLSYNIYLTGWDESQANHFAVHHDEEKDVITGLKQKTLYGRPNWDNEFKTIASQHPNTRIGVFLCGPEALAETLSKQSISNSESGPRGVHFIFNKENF

[19] = molecular target: NADPH oxidase 4 (Homo sapiens) (UniProt Q9NPH5); experiment: compounds shifting NOX4 Amplex Red fluorescence – cell-based, HEK293-NOX4, tetracycline-induced, NOX inhibitor project, primary screen (AID 1160); details: HEK293-NOX4, Amplex Red H2O2 fluorescence, 45 min; higher = more signal, called active from +8 up or from −8 down
Sequence of NADPH oxidase 4 (Homo sapiens) (Q9NPH5 whole entry, looked up): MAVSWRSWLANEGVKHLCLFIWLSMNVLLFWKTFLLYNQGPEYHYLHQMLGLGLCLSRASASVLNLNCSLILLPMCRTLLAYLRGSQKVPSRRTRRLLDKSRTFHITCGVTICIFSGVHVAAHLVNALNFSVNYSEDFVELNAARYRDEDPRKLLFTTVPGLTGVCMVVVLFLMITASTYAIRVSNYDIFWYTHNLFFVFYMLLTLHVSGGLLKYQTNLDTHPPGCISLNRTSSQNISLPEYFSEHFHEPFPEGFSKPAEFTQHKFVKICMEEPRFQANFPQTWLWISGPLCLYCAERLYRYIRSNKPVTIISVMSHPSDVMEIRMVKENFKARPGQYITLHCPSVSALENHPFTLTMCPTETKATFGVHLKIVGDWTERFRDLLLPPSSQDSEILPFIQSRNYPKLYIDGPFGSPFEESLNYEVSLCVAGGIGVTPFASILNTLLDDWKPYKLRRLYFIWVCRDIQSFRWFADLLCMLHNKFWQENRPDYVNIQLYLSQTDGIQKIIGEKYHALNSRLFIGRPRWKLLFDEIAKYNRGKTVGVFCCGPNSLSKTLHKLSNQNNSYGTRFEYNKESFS

[20] = molecular target: NADPH oxidase 5 (Homo sapiens) (UniProt Q96PH1); experiment: compounds shifting NOX5 Amplex Red fluorescence – cell-based, HEK293-NOX5, NOX inhibitor project, primary screen (AID 1161); details: HEK293-NOX5, ionomycin, 45 min, higher = more signal
Sequence of NADPH oxidase 5 (Homo sapiens) (Q96PH1 whole entry, looked up): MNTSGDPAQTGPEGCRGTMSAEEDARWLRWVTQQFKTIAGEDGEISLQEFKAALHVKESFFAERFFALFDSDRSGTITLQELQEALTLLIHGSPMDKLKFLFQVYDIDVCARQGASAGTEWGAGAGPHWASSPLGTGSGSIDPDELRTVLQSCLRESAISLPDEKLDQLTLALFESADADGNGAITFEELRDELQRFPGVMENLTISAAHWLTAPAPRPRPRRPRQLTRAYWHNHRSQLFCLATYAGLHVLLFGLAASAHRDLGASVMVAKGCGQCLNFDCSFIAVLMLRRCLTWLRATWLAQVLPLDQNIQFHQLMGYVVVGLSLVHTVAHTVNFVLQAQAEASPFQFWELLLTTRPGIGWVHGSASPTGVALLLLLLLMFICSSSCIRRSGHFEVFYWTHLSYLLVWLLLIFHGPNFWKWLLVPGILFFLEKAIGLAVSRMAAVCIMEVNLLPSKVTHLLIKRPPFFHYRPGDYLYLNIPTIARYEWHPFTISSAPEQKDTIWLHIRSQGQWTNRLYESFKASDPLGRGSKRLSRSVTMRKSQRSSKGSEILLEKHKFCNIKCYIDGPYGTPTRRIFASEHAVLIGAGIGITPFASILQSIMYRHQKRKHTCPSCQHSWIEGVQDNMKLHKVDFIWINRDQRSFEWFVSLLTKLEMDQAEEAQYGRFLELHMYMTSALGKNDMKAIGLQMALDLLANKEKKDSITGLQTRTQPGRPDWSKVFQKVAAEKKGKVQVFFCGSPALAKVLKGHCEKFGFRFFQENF

| SMILES | composite z-score [1] | z-score [2] | z-score [3] | z-score [4] | z-score [5] | composite z-score [6] | composite z-score [7] | composite z-score (Torsin-1A (Homo sapiens) [8]) | composite z-score (Torsin-1A (Homo sapiens) [9]) | composite z-score [10] | z-score [11] | composite z-score [12] | z-score [13] | z-score [14] | z-score [15] | z-score [16] | z-score [17] | z-score [18] | z-score [19] | z-score [20] |
| --- | --- | --- | --- | --- | --- | --- | --- | --- | --- | --- | --- | --- | --- | --- | --- | --- | --- | --- | --- | --- |
| COCCOC(=O)N1C(=O)[C@@]2(c3cc(C#CCC(C(=O)OC)C(=O)OC)ccc31)[C@H](c1ccc(O)cc1)N1[C@H](c3ccccc3)[C@H](c3ccccc3)OC(=O)[C@H]1[C@@H]2C(=O)Nc1nc2ccccc2s1 | 0.553 | -1.48 (inactive) | 0.164 (inactive) | -0.195 (inactive) | -0.521 (inactive) | 0.633 | 0.221 | 0.533 | 0.479 | 1.77 | 0.306 (inactive) | 0.251 | 2.75 (inactive) | 0.666 (inactive) | 0.34 (inactive) | 0.802 (inactive) | -0.286 | 1.1 (inactive) | -1.09 (inactive) | 0.698 |
| C=CCNC(=O)[C@H]1[C@@H]2C(=O)O[C@@H](c3ccccc3)[C@@H](c3ccccc3)N2[C@@H](c2ccccc2OCCO)[C@]12C(=O)N(C(=O)OCCOC)c1ccc(C#Cc3ccc(OC)cc3)cc12 | 0.571 | -2.77 (inactive) | -0.394 (inactive) | 1.12 (inactive) | -0.261 (inactive) | 0.12 | -0.149 | 0.292 | 0.51 | 0.168 | 0.296 (inactive) | 0.0114 | 2.46 (inactive) | 1.98 (inactive) | 0.0435 (inactive) | 1.25 (inactive) | 0.638 | 1.74 (inactive) | 0.404 (inactive) | 0.673 |
| COc1ccc([Si](C)(C)[C@H]2[C@H](CCO)O[C@@]3(C(=O)N(Cc4cccc(N5C(=O)c6ccccc6Oc6ccccc65)c4)c4ccccc43)[C@@H]2C)cc1 | 0.0511 | -6.96 (inactive) | -0.365 (inactive) | 0.716 (inactive) | -1.1 (inactive) | 0.4 | -0.05 | -0.412 | -0.54 | 0.734 | 0.253 (inactive) | 0.119 | 2.63 (inactive) | 2.78 (inactive) | 0.979 (inactive) | 1.6 (inactive) | 0.87 | -1.93 (inactive) | 2.27 (inactive) | 1.1 |
| C=C(C)[C@@H]1CC=C(C(O)C2C=CC3C(=O)N(c4ccccc4)C(=O)C3N2Nc2ccc([N+](=O)[O-])cc2)CC1 (stereo not given in full) | 0.331 | -1.14 (inactive) | -1.4 (inactive) | -0.527 (inactive) | -0.605 (inactive) | 1.5 | 0.19 | 0.875 | 0.685 | 1.11 | -1.58 (inactive) | 0.37 | 5.76 (inactive) | 1.9 (inactive) | 1.34 (inactive) | 1.79 (inactive) | -0.456 | -0.962 (inactive) | -2.07 (inactive) | -2.96 |
| C=C(COC)C(=O)CC[C@@H](OC(=O)c1ccccc1-c1ccccc1C(=O)O)c1ccc(OCCO)cc1 | 0.238 | -0.043 (inactive) | -0.147 (inactive) | 0.727 (inactive) | 1.36 (inactive) | -0.986 | 0.0018 | -0.0281 | 1.15 | 1.86 | -0.172 (inactive) | 0.712 | 10.8 (active) | 0.971 (inactive) | 0.489 (inactive) | 0.381 (inactive) | -0.528 | 0.849 (inactive) | -0.245 (inactive) | -1.32 |
| CC(C)NC(=O)[C@@H]1c2ccccc2C(=O)N(Cc2ccc(OC(F)(F)F)cc2)[C@H]1c1ccc(CO)cc1 | 0.663 | -1.54 (inactive) | -0.294 (inactive) | -0.0243 (inactive) | 0.442 (inactive) | 0.201 | 0.618 | 1.12 | 0.39 | 1.81 | -0.376 (inactive) | 1.24 | 2.18 (inactive) | -0.0655 (inactive) | 2.65 (inactive) | 0.179 (inactive) | -0.065 | 0.412 (inactive) | -0.27 (inactive) | 1.87 |
| CC(C)(C)OC(=O)CC[C@]1(C(=O)NCC(O)CO)N=C(c2ccc(OCCCO)cc2)O[C@H]1c1ccccc1N=[N+]=[N-] (stereo not given in full) | 0.112 | -1.01 (inactive) | -0.00253 (inactive) | -0.0808 (inactive) | -1.48 (inactive) | 1.38 | 0.32 | 0.172 | 0.565 | 0.0555 | 0.618 (inactive) | 0.215 | 29.9 (active) | 27.1 (active) | 1.38 (inactive) | 6.1 (inactive) | -0.465 | -3.04 (inactive) | 1.04 (inactive) | -1.68 |
| COC(=O)C(CC#Cc1ccc2c(c1)[C@]1(C(=O)N2)[C@H](C(=O)NC[C@H](O)c2ccccc2)[C@H]2C(=O)O[C@H](c3ccccc3)[C@H](c3ccccc3)N2[C@@H]1c1ccccc1OCCO)C(=O)OC | 0.649 | -6.04 (inactive) | -1.21 (inactive) | -0.671 (inactive) | -0.276 (inactive) | 0.703 | 0.0154 | 0.326 | 0.506 | 1.32 | 1.52 (inactive) | -0.0559 | 4.2 (inactive) | 0.574 (inactive) | 0.725 (inactive) | -0.124 (inactive) | 1.46 | 0.504 (inactive) | -0.421 (inactive) | -2.45 |
